Measurements reported in the supplement of paper PMC6411743.
± gives the standard deviation of the averaged measurements. Targets with the largest changes are over-represented here; the source holds about 5,400 in all.

Compound: Nc1nc2c(ncn2[C@@H]2O[C@H](COP(=O)(O)OP(=O)(O)OP(=O)(O)O)[C@@H](O)[C@H]2O)c(=O)[nH]1 [guanosine triphosphate]
Assay: NP40-soluble protein abundance relative to vehicle (solubility fold change) (ratio); higher = more soluble protein in presence of GTP
Procedure, shortened: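 In three independent experiments, Jurkat crude lysate made by Dounce homogenisation was treated for 10 min at room temperature and then 3 min at 37 °C with eight concentrations ranging from 0.1 to 10 mM. It was then solubilised with 0.8% NP40 plus benzonase for 60 min at 4 °C and ultracentrifuged. The supernatant was TMT-labelled for LC-MS/MS, and each value is the fold change against the detergent-processed vehicle for the same replicate, using vsn-normalised intensities.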

Sequence of UniProt P55196 (P55196 whole entry, one chain of several): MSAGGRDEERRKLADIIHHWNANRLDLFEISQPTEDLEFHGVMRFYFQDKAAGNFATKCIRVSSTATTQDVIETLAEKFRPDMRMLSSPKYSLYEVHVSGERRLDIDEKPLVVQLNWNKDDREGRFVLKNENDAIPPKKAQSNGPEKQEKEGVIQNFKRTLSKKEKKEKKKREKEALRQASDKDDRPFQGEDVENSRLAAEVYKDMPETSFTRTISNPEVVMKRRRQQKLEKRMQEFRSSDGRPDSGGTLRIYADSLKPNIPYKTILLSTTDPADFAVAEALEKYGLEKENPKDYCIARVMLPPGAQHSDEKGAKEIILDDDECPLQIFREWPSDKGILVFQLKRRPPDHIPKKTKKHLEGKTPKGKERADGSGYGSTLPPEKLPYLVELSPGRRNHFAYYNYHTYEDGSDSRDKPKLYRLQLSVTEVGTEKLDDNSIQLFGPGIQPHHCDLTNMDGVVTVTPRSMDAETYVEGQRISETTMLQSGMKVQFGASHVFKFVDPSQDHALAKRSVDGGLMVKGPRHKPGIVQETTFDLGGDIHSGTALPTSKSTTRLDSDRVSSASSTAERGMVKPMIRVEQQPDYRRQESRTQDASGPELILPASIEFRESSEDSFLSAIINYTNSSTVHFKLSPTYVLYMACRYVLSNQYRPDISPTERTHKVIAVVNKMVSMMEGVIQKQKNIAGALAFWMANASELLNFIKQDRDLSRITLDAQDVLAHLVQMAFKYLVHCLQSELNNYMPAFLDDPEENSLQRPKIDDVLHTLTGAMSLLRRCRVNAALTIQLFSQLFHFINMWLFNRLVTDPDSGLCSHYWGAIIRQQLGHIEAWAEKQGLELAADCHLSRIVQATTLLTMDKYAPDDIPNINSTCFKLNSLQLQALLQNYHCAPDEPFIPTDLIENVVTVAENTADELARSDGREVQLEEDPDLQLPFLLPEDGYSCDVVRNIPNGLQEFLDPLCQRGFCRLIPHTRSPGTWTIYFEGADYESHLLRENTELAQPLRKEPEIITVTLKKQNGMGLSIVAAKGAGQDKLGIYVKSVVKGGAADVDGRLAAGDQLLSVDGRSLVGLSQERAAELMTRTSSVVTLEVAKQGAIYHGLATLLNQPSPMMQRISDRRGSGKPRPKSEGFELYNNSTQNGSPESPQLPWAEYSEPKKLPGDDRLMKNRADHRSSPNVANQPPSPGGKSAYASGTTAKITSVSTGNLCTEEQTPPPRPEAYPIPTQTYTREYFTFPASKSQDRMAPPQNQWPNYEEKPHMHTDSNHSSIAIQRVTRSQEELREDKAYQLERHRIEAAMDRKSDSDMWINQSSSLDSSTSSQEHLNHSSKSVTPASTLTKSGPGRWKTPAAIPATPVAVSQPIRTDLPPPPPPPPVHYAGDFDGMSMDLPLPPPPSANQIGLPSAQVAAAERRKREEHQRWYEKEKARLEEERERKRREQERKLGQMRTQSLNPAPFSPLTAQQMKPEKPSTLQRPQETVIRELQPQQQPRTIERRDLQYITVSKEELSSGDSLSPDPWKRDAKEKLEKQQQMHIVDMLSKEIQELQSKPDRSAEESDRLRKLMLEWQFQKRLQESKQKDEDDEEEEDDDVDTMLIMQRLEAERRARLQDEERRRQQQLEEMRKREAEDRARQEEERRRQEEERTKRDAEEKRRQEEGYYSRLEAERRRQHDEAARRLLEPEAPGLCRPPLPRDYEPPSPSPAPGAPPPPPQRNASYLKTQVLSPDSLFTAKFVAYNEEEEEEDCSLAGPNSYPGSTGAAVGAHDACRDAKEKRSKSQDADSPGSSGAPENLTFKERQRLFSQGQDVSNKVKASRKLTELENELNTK
Sequence of UniProt P52747 (P52747 whole entry, one chain of several): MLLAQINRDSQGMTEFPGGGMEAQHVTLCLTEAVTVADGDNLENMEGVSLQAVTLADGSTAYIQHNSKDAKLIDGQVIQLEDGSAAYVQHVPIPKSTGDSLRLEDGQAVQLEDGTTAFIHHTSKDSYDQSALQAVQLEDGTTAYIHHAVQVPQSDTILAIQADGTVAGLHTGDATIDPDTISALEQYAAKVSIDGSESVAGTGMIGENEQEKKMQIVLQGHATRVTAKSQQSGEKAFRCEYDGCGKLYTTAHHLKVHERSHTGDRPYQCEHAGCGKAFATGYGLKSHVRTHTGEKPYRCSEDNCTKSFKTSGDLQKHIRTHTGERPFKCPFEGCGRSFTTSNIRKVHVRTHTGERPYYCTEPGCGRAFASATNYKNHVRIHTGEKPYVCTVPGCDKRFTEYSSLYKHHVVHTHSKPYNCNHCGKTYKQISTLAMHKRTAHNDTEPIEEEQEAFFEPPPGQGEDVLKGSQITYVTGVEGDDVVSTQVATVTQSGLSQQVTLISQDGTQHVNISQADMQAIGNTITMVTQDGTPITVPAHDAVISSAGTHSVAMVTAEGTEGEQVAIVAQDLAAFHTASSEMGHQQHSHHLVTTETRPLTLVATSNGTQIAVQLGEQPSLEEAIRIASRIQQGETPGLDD
Sequence of UniProt P08069 (P08069 whole entry, looked up, one chain of several): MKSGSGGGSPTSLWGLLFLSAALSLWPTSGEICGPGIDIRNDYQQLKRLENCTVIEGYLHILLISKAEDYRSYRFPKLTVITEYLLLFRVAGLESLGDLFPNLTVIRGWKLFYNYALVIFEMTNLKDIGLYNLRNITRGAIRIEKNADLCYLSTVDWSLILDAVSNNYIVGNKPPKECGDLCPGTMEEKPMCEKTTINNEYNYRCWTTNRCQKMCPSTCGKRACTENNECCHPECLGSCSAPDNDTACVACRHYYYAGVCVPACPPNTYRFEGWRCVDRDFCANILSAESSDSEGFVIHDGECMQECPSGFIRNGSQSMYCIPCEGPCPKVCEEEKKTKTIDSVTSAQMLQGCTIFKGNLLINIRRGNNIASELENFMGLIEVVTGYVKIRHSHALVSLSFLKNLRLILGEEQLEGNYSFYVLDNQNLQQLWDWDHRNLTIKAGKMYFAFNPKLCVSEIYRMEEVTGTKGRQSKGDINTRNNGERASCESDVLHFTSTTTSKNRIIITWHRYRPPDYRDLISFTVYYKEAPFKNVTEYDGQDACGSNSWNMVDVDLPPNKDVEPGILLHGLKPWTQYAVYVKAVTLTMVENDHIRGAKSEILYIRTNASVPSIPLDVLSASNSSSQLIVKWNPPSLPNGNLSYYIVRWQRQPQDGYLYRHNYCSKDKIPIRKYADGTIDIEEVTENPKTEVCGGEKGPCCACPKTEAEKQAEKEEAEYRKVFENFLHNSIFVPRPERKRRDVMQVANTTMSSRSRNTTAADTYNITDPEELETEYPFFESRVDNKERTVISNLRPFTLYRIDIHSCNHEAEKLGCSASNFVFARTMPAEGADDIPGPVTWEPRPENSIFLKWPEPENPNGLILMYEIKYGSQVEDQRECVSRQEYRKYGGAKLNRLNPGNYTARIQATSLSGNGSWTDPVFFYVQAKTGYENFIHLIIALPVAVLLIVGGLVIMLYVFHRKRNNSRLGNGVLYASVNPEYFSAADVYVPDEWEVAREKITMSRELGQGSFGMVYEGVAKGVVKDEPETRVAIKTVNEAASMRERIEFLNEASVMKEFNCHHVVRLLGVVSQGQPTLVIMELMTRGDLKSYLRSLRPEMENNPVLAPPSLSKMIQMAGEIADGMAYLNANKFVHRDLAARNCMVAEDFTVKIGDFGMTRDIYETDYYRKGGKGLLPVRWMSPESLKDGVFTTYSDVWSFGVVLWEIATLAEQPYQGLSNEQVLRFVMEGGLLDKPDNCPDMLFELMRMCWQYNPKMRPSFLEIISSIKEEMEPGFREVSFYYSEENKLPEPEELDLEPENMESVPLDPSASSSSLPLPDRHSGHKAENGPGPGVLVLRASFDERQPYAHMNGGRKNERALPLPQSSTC
Sequence of UniProt Q96RQ3 (Q96RQ3 whole entry, one chain of several): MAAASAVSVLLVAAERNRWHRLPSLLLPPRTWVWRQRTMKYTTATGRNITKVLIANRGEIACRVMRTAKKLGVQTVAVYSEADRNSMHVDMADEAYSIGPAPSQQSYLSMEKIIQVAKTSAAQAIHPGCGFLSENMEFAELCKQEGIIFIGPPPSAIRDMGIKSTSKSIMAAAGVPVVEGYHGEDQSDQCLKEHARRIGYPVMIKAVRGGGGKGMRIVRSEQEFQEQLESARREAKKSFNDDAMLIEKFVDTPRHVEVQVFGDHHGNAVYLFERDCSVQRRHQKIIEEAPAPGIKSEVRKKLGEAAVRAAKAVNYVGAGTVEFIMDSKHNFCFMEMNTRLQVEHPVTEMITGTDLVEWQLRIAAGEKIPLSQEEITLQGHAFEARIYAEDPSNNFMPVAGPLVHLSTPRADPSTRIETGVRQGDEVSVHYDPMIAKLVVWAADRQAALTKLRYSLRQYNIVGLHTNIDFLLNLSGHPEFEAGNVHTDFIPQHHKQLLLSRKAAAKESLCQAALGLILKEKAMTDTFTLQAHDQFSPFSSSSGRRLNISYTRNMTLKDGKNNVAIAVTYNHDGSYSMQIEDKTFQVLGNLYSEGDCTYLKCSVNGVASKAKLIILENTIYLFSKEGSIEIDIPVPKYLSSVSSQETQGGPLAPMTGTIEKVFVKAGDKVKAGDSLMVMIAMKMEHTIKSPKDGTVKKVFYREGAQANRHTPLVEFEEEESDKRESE
Sequence of UniProt O43708 (O43708 whole entry, one chain of several): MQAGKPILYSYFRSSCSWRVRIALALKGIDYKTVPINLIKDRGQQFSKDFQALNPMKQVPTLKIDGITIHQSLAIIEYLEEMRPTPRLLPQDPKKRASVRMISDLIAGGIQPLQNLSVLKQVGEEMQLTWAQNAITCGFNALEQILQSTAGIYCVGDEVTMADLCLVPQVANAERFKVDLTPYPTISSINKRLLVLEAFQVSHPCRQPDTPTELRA
Sequence of UniProt Q9BTT0 (Q9BTT0 whole entry, one chain of several): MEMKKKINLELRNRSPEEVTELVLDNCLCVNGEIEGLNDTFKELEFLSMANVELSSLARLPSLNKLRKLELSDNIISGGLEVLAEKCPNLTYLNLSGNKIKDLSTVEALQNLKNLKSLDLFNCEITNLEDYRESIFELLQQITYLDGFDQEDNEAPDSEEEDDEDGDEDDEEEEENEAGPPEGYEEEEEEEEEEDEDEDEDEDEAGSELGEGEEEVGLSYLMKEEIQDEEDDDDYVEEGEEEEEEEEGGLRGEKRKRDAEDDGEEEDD

Target	NP40-soluble protein abundance (concentration: 0.1mM)	NP40-soluble protein abundance (concentration: 0.5mM)	NP40-soluble protein abundance (concentration: 1mM)	NP40-soluble protein abundance (concentration: 2mM)	NP40-soluble protein abundance (concentration: 4mM)	NP40-soluble protein abundance (concentration: 6mM)	NP40-soluble protein abundance (concentration: 8mM)	NP40-soluble protein abundance (concentration: 10mM)
A0A087X1E4|P53365|P53365-3 (UniProt P53365)	0.956 ± 0.05	0.853 ± 0.057	0.972 ± 0.052	0.963 ± 0.08	0.913 ± 0.088	0.906 ± 0.1	0.861 ± 0.14	0.889 ± 0.068
A0A087WSW9|A0A087WSY9|E9PIR7|F8W809|Q16881|Q16881-2|Q16881-3|Q16881-4|Q16881-5|Q16881-6 (UniProt Q16881)	0.99 ± 0.03	1.01 ± 0.041	0.918 ± 0.026	0.928 ± 0.049	0.88 ± 0.037	0.9 ± 0.041	0.847 ± 0.022	0.854 ± 0.059
A0A0C4DFX4|Q6ZRS2|Q6ZRS2-2|Q6ZRS2-3 (UniProt Q6ZRS2)	1.12 ± 0.075	1.11 ± 0.013	1.3 ± 0.042	1.44 ± 0.17	1.6 ± 0.21	1.62 ± 0.17	1.86 ± 0.33	1.83 ± 0.29
H3BMU3|O60268|O60268-3 (UniProt O60268)	0.928 ± 0.032	0.988 ± 0.17	1.01 ± 0.18	0.95 ± 0.15	0.961 ± 0.14	0.918 ± 0.2	0.919 ± 0.067	0.998 ± 0.096
A9IYQ1|Q9NTI5|Q9NTI5-2 (UniProt Q9NTI5)	1.01 ± 0.015	1.03 ± 0.024	1.01 ± 0.015	0.995 ± 0.036	1.01 ± 0.035	1.01 ± 0.052	1.02 ± 0.08	0.992 ± 0.041
A0A087WY82|Q9Y624|Q9Y624-2 (UniProt Q9Y624)	1 ± 0.041	0.953 ± 0.1	0.979 ± 0.038	0.938 ± 0.059	0.851 ± 0.066	0.952 ± 0.01	0.858 ± 0.076	0.898 ± 0.011
C9J5X1|P08069 (UniProt P08069)	1.04 ± 0.13	1.04 ± 0.13	1.15 ± 0.11	0.987 ± 0.07	1 ± 0.086	1.05 ± 0.1	1.07 ± 0.14	1.04 ± 0.2
G3V5T0|O43708 (UniProt O43708)	0.95 ± 0.046	0.961 ± 0.087	0.879 ± 0.058	0.867 ± 0.063	0.848 ± 0.068	0.854 ± 0.076	0.819 ± 0.096	0.815 ± 0.091
A0A087WU64|A6NMQ1|P09884 (UniProt P09884)	1.06 ± 0.025	1.07 ± 0.035	1.01 ± 0.047	1.02 ± 0.057	1.01 ± 0.033	0.994 ± 0.028	1.01 ± 0.051	0.973 ± 0.029
E9PGC0|P20936|P20936-2|P20936-4 (UniProt P20936)	1.05 ± 0.069	1.04 ± 0.091	1.02 ± 0.11	0.997 ± 0.072	0.909 ± 0.027	0.931 ± 0.032	0.961 ± 0.048	0.899 ± 0.031
A8MQ02|J3KN01|P55196|P55196-3|P55196-5 (UniProt P55196)	1.15 ± 0.16	0.987 ± 0.079	1 ± 0.038	1.05 ± 0.14	1.18 ± 0.34	1.18 ± 0.21	1.16 ± 0.14	1.13 ± 0.078
E9PPH5|Q9BTT0|Q9BTT0-3 (UniProt Q9BTT0)	0.838 ± 0.058	0.874 ± 0.062	0.978 ± 0.05	0.94 ± 0.045	0.937 ± 0.056	0.946 ± 0.037	0.958 ± 0.038	1.08 ± 0.079
UniProt A5PLN9|A5PLN9-2|A5PLN9-4|A5PLN9-5	1.02 ± 0.078	1.04 ± 0.052	0.99 ± 0.041	0.954 ± 0.05	0.969 ± 0.073	0.951 ± 0.041	0.965 ± 0.014	0.904 ± 0.014
E9PG35|E9PHF7|F5GYT8|Q96RQ3|G5E9X5 (UniProt Q96RQ3)	1.04 ± 0.093	1.07 ± 0.078	1.02 ± 0.16	1.08 ± 0.11	1.09 ± 0.15	1.08 ± 0.077	1.05 ± 0.19	1.03 ± 0.13
A6NFX8|Q9UKK9 (UniProt Q9UKK9)	1.05 ± 0.036	1.04 ± 0.07	0.987 ± 0.036	0.994 ± 0.079	0.968 ± 0.046	0.942 ± 0.052	0.93 ± 0.018	0.93 ± 0.01
C9JMV9|Q03154|Q03154-4 (UniProt Q03154+C9JMV9)	1.03 ± 0.012	1.03 ± 0.011	0.97 ± 0.078	0.924 ± 0.036	0.954 ± 0.019	0.933 ± 0.031	0.94 ± 0.05	0.956 ± 0.12
B0YIW6|P48444 (UniProt P48444)	1.06 ± 0.053	1.08 ± 0.078	1.02 ± 0.066	1.01 ± 0.11	1.02 ± 0.1	1.01 ± 0.083	0.975 ± 0.059	0.933 ± 0.067
E7EN86|P52747|P52747-2|P52747-3 (UniProt P52747)	1.06 ± 0.038	1.03 ± 0.024	0.988 ± 0.058	0.94 ± 0.013	0.988 ± 0.076	0.939 ± 0.055	1.03 ± 0.013	1.02 ± 0.045
G3XAN4|Q15629|Q15629-2 (UniProt Q15629)	0.776 ± 0.028	0.785 ± 0.098	0.911 ± 0.14	0.819 ± 0.16	0.8 ± 0.15	0.783 ± 0.23	0.898 ± 0.19	0.905 ± 0.16
B9ZVT1|Q8IXT5 (UniProt Q8IXT5)	1.02 ± 0.081	1.13 ± 0.19	1.21 ± 0.078	1.28 ± 0.25	1.29 ± 0.29	1.3 ± 0.32	1.45 ± 0.47	1.48 ± 0.39
F8VXG7|Q99590|Q99590-2 (UniProt Q99590)	1.02 ± 0.064	1.13 ± 0.03	1.22 ± 0.025	1.26 ± 0.058	1.3 ± 0.042	1.31 ± 0.031	1.4 ± 0.1	1.42 ± 0.12
B8ZZU6|E9PBF9|P15336-5|P15336 (UniProt P15336)	0.868 ± 0.086	0.907 ± 0.044	0.969 ± 0.14	0.943 ± 0.078	0.899 ± 0.011	0.899 ± 0.045	0.906 ± 0.1	0.955 ± 0.078
E9PHG5|Q6UW02|Q6UW02-2 (UniProt Q6UW02)	1.1 ± 0.21	1.04 ± 0.17	1.01 ± 0.075	1.04 ± 0.061	0.955 ± 0.16	0.984 ± 0.14	0.882 ± 0.25	0.884 ± 0.14
E9PDF6|O43795|O43795-2 (UniProt O43795)	1.44 ± 0.25	2.35 ± 0.38	2.32 ± 0.37	2.41 ± 0.43	2.4 ± 0.41	2.37 ± 0.38	2.33 ± 0.3	2.21 ± 0.26
B4E1Q4|O14730|O14730-2 (UniProt O14730)	0.965 ± 0.1	1.03 ± 0.063	0.949 ± 0.081	0.921 ± 0.073	0.806 ± 0.037	0.77 ± 0.041	0.747 ± 0.08	0.704 ± 0.041
E9PKP7|E9PLT2|P17480|P17480-2 (UniProt P17480)	1.02 ± 0.025	1 ± 0.036	1.08 ± 0.025	1.2 ± 0.079	1.31 ± 0.074	1.45 ± 0.066	1.5 ± 0.053	1.87 ± 0.13
